# Measurements as given in PMC11006913.
# Columns and labels:
# Experiment in all cases: PBM; 200 nM protein, PBS
# Settings in all cases: dsDNA, one strand shown
# [1] = molecular target: HESX1 (Homo sapiens, UniProt Q9UBX0 95-180, R165K)
# [2] = molecular target: SHOX (Homo sapiens, UniProt O15266 103-189)
# [3] = molecular target: ALX4 (Homo sapiens, UniProt Q9H161 200-286)
# [4] = molecular target: PRRX1 (Homo sapiens, UniProt P54821 80-166, F113S)
# [5] = molecular target: ALX4 (Homo sapiens, UniProt Q9H161 200-286, Q225E)
# [6] = molecular target: HESX1 (Homo sapiens, UniProt Q9UBX0 95-180)
# [7] = molecular target: MSX2 (Homo sapiens, UniProt P35548 130-214, R199I)
# [8] = molecular target: ALX1 (Homo sapiens, UniProt Q15699 118-204, L144V)
# [9] = molecular target: SHOX (Homo sapiens, UniProt O15266 103-189, R173C)
# [10] = molecular target: ALX1 (Homo sapiens, UniProt Q15699 118-204, L144R)
# [11] = molecular target: PROP1 (Homo sapiens, UniProt O75360 56-141)
# [12] = molecular target: HESX1 (Homo sapiens, UniProt Q9UBX0 95-180, R109Q)
# [13] = molecular target: PROP1 (Homo sapiens, UniProt O75360 56-141, R99H)
# [14] = molecular target: ALX3 (Homo sapiens, UniProt O95076 139-225, L168Q)
# [15] = molecular target: HESX1 (Homo sapiens, UniProt Q9UBX0 95-180, P111T)
# [16] = molecular target: PROP1 (Homo sapiens, UniProt O75360 56-141, F88S)
# [17] = molecular target: HESX1 (Homo sapiens, UniProt Q9UBX0 95-180, F115L)
# [18] = molecular target: ALX1 (Homo sapiens, UniProt Q15699 118-204)
# [19] = molecular target: PRRX1 (Homo sapiens, UniProt P54821 80-166)
# [20] = molecular target: MSX2 (Homo sapiens, UniProt P35548 130-214, F161Y)
# Sequence of MSX2 (Homo sapiens, UniProt P35548 130-214, F161Y) (P35548 130-214 F161Y): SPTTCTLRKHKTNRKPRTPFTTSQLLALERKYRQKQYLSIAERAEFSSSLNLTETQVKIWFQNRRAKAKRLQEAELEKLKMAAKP
# Sequence of PROP1 (Homo sapiens, UniProt O75360 56-141, F88S) (O75360 56-141 F88S): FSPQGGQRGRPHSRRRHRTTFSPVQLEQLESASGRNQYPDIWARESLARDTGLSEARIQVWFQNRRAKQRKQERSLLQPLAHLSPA
# Sequence of PROP1 (Homo sapiens, UniProt O75360 56-141) (O75360 56-141): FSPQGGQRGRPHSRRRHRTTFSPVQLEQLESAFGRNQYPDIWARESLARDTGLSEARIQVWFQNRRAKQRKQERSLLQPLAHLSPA
# Sequence of ALX1 (Homo sapiens, UniProt Q15699 118-204, L144R) (Q15699 118-204 L144R): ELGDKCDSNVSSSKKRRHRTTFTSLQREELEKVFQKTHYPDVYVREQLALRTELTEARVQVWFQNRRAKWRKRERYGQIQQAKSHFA
# Sequence of ALX4 (Homo sapiens, UniProt Q9H161 200-286) (Q9H161 200-286): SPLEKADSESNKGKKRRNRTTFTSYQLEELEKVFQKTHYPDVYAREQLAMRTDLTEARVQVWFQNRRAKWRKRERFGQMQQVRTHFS
# Sequence of ALX3 (O95076 139-225 L168Q): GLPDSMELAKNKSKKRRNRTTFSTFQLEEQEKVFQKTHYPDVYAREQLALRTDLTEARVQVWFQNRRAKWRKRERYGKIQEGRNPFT
# Sequence of ALX1 (Homo sapiens, UniProt Q15699 118-204, L144V) (Q15699 118-204 L144V): as the sequence (Q15699 118-204 L144R) above, with R27V counted along it
# Sequence of SHOX (Homo sapiens, UniProt O15266 103-189, R173C) (O15266 103-189 R173C): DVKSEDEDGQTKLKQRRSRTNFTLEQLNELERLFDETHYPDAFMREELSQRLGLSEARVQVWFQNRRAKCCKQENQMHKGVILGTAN
# Sequence of ALX1 (Homo sapiens, UniProt Q15699 118-204) (Q15699 118-204): as the sequence (Q15699 118-204 L144R) above, with R27L counted along it
# Sequence of PRRX1 (Homo sapiens, UniProt P54821 80-166) (P54821 80-166): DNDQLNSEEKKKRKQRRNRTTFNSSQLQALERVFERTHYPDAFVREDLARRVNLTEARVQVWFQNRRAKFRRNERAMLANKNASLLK
# Sequence of PROP1 (Homo sapiens, UniProt O75360 56-141, R99H) (O75360 56-141 R99H): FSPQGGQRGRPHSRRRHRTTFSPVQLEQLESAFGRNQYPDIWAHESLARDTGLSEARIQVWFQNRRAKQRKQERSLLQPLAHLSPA
# Sequence of ALX4 (Homo sapiens, UniProt Q9H161 200-286, Q225E) (Q9H161 200-286 Q225E): as the sequence (Q9H161 200-286) above, with Q26E counted along it
# Sequence of HESX1 (Homo sapiens, UniProt Q9UBX0 95-180, F115L) (Q9UBX0 95-180 F115L): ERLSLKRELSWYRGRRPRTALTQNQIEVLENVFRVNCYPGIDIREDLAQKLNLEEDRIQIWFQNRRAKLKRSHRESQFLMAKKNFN
# Sequence of SHOX (Homo sapiens, UniProt O15266 103-189) (O15266 103-189): as the sequence (O15266 103-189 R173C) above, with C71R counted along it
# Sequence of HESX1 (Homo sapiens, UniProt Q9UBX0 95-180) (Q9UBX0 95-180): as the sequence (Q9UBX0 95-180 F115L) above, with L21F counted along it
# Sequence of MSX2 (Homo sapiens, UniProt P35548 130-214, R199I) (P35548 130-214 R199I): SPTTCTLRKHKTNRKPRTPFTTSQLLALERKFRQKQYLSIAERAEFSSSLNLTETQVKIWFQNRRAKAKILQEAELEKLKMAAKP
# Sequence of HESX1 (Homo sapiens, UniProt Q9UBX0 95-180, P111T) (Q9UBX0 95-180 P111T): as the sequence (Q9UBX0 95-180 F115L) above, with P17T, L21F counted along it
# Sequence of HESX1 (Homo sapiens, UniProt Q9UBX0 95-180, R109Q) (Q9UBX0 95-180 R109Q): as the sequence (Q9UBX0 95-180 F115L) above, with R15Q, L21F counted along it
# Sequence of PRRX1 (Homo sapiens, UniProt P54821 80-166, F113S) (P54821 80-166 F113S): as the sequence (P54821 80-166) above, with F34S counted along it
# Sequence of HESX1 (Homo sapiens, UniProt Q9UBX0 95-180, R165K) (Q9UBX0 95-180 R165K): as the sequence (Q9UBX0 95-180 F115L) above, with L21F, R71K counted along it
Sequence,binding signal [1],binding signal [2],binding signal [3],binding signal [4],binding signal [5],binding signal [6],binding signal [7],binding signal [8],binding signal [9],binding signal [10],binding signal [11],binding signal [12],binding signal [13],binding signal [14],binding signal [15],binding signal [16],binding signal [17],binding signal [18],binding signal [19],binding signal [20]
AATTAACG,"11.7 upbm affinity estimate (log intensity, higher = more binding, comparable within an allelic series)","11.6 upbm affinity estimate (log intensity, higher = more binding, comparable within an allelic series)","13.9 upbm affinity estimate (log intensity, higher = more binding, comparable within an allelic series)","11.1 upbm affinity estimate (log intensity, higher = more binding, comparable within an allelic series)","13 upbm affinity estimate (log intensity, higher = more binding, comparable within an allelic series)","11.7 upbm affinity estimate (log intensity, higher = more binding, comparable within an allelic series)","12.2 upbm affinity estimate (log intensity, higher = more binding, comparable within an allelic series)","11.6 upbm affinity estimate (log intensity, higher = more binding, comparable within an allelic series)","9.39 upbm affinity estimate (log intensity, higher = more binding, comparable within an allelic series)","11.2 upbm affinity estimate (log intensity, higher = more binding, comparable within an allelic series)","11.3 upbm affinity estimate (log intensity, higher = more binding, comparable within an allelic series)","8.98 upbm affinity estimate (log intensity, higher = more binding, comparable within an allelic series)","11.2 upbm affinity estimate (log intensity, higher = more binding, comparable within an allelic series)","10.5 upbm affinity estimate (log intensity, higher = more binding, comparable within an allelic series)","10.4 upbm affinity estimate (log intensity, higher = more binding, comparable within an allelic series)","7.84 upbm affinity estimate (log intensity, higher = more binding, comparable within an allelic series)","7.64 upbm affinity estimate (log intensity, higher = more binding, comparable within an allelic series)","12.2 upbm affinity estimate (log intensity, higher = more binding, comparable within an allelic series)","13.3 upbm affinity estimate (log intensity, higher = more binding, comparable within an allelic series)",–
GGAAGACC,"6.27 upbm affinity estimate (log intensity, higher = more binding, comparable within an allelic series)","7.12 upbm affinity estimate (log intensity, higher = more binding, comparable within an allelic series)",–,–,–,"6.19 upbm affinity estimate (log intensity, higher = more binding, comparable within an allelic series)",–,–,"7.18 upbm affinity estimate (log intensity, higher = more binding, comparable within an allelic series)",–,–,"6.45 upbm affinity estimate (log intensity, higher = more binding, comparable within an allelic series)",–,–,"6.41 upbm affinity estimate (log intensity, higher = more binding, comparable within an allelic series)",–,"6.45 upbm affinity estimate (log intensity, higher = more binding, comparable within an allelic series)",–,–,–
AATTAAGA,"11.6 upbm affinity estimate (log intensity, higher = more binding, comparable within an allelic series)","11.7 upbm affinity estimate (log intensity, higher = more binding, comparable within an allelic series)","13.6 upbm affinity estimate (log intensity, higher = more binding, comparable within an allelic series)","11.2 upbm affinity estimate (log intensity, higher = more binding, comparable within an allelic series)","12.8 upbm affinity estimate (log intensity, higher = more binding, comparable within an allelic series)","11.6 upbm affinity estimate (log intensity, higher = more binding, comparable within an allelic series)",–,"11.7 upbm affinity estimate (log intensity, higher = more binding, comparable within an allelic series)","9.59 upbm affinity estimate (log intensity, higher = more binding, comparable within an allelic series)","11.3 upbm affinity estimate (log intensity, higher = more binding, comparable within an allelic series)","11.2 upbm affinity estimate (log intensity, higher = more binding, comparable within an allelic series)","9.03 upbm affinity estimate (log intensity, higher = more binding, comparable within an allelic series)","10.9 upbm affinity estimate (log intensity, higher = more binding, comparable within an allelic series)","10.4 upbm affinity estimate (log intensity, higher = more binding, comparable within an allelic series)","10.5 upbm affinity estimate (log intensity, higher = more binding, comparable within an allelic series)","7.71 upbm affinity estimate (log intensity, higher = more binding, comparable within an allelic series)","7.79 upbm affinity estimate (log intensity, higher = more binding, comparable within an allelic series)","12.1 upbm affinity estimate (log intensity, higher = more binding, comparable within an allelic series)",–,–
GAAGGCGC,"6.55 upbm affinity estimate (log intensity, higher = more binding, comparable within an allelic series)","7.24 upbm affinity estimate (log intensity, higher = more binding, comparable within an allelic series)",–,–,–,"6.36 upbm affinity estimate (log intensity, higher = more binding, comparable within an allelic series)",–,–,"7.21 upbm affinity estimate (log intensity, higher = more binding, comparable within an allelic series)",–,–,"6.47 upbm affinity estimate (log intensity, higher = more binding, comparable within an allelic series)",–,–,"6.47 upbm affinity estimate (log intensity, higher = more binding, comparable within an allelic series)",–,"6.58 upbm affinity estimate (log intensity, higher = more binding, comparable within an allelic series)",–,–,–
CAATTACA,"11.6 upbm affinity estimate (log intensity, higher = more binding, comparable within an allelic series)","11.4 upbm affinity estimate (log intensity, higher = more binding, comparable within an allelic series)",–,"10.9 upbm affinity estimate (log intensity, higher = more binding, comparable within an allelic series)",–,"11.9 upbm affinity estimate (log intensity, higher = more binding, comparable within an allelic series)","12.5 upbm affinity estimate (log intensity, higher = more binding, comparable within an allelic series)",–,"9.07 upbm affinity estimate (log intensity, higher = more binding, comparable within an allelic series)",–,–,"8.6 upbm affinity estimate (log intensity, higher = more binding, comparable within an allelic series)","10.8 upbm affinity estimate (log intensity, higher = more binding, comparable within an allelic series)",–,"10.2 upbm affinity estimate (log intensity, higher = more binding, comparable within an allelic series)",–,"7.44 upbm affinity estimate (log intensity, higher = more binding, comparable within an allelic series)",–,"13.2 upbm affinity estimate (log intensity, higher = more binding, comparable within an allelic series)","13.3 upbm affinity estimate (log intensity, higher = more binding, comparable within an allelic series)"
CAATTACG,"12 upbm affinity estimate (log intensity, higher = more binding, comparable within an allelic series)","11.8 upbm affinity estimate (log intensity, higher = more binding, comparable within an allelic series)",–,–,–,"12.1 upbm affinity estimate (log intensity, higher = more binding, comparable within an allelic series)","12.5 upbm affinity estimate (log intensity, higher = more binding, comparable within an allelic series)","11.2 upbm affinity estimate (log intensity, higher = more binding, comparable within an allelic series)","9.27 upbm affinity estimate (log intensity, higher = more binding, comparable within an allelic series)","10.9 upbm affinity estimate (log intensity, higher = more binding, comparable within an allelic series)",–,"8.68 upbm affinity estimate (log intensity, higher = more binding, comparable within an allelic series)","11 upbm affinity estimate (log intensity, higher = more binding, comparable within an allelic series)",–,"10.6 upbm affinity estimate (log intensity, higher = more binding, comparable within an allelic series)",–,"7.47 upbm affinity estimate (log intensity, higher = more binding, comparable within an allelic series)","12.1 upbm affinity estimate (log intensity, higher = more binding, comparable within an allelic series)",–,"13.4 upbm affinity estimate (log intensity, higher = more binding, comparable within an allelic series)"
CAATTATA,"12.8 upbm affinity estimate (log intensity, higher = more binding, comparable within an allelic series)","12.2 upbm affinity estimate (log intensity, higher = more binding, comparable within an allelic series)","13.8 upbm affinity estimate (log intensity, higher = more binding, comparable within an allelic series)","11.5 upbm affinity estimate (log intensity, higher = more binding, comparable within an allelic series)","13.4 upbm affinity estimate (log intensity, higher = more binding, comparable within an allelic series)","12.8 upbm affinity estimate (log intensity, higher = more binding, comparable within an allelic series)","13.1 upbm affinity estimate (log intensity, higher = more binding, comparable within an allelic series)","11.7 upbm affinity estimate (log intensity, higher = more binding, comparable within an allelic series)","9.46 upbm affinity estimate (log intensity, higher = more binding, comparable within an allelic series)","11.4 upbm affinity estimate (log intensity, higher = more binding, comparable within an allelic series)","11.4 upbm affinity estimate (log intensity, higher = more binding, comparable within an allelic series)","8.93 upbm affinity estimate (log intensity, higher = more binding, comparable within an allelic series)","11.5 upbm affinity estimate (log intensity, higher = more binding, comparable within an allelic series)","10.7 upbm affinity estimate (log intensity, higher = more binding, comparable within an allelic series)","11.4 upbm affinity estimate (log intensity, higher = more binding, comparable within an allelic series)","7.86 upbm affinity estimate (log intensity, higher = more binding, comparable within an allelic series)","8.06 upbm affinity estimate (log intensity, higher = more binding, comparable within an allelic series)","12.3 upbm affinity estimate (log intensity, higher = more binding, comparable within an allelic series)","13.4 upbm affinity estimate (log intensity, higher = more binding, comparable within an allelic series)","13.7 upbm affinity estimate (log intensity, higher = more binding, comparable within an allelic series)"
AATTAGCA,"11.6 upbm affinity estimate (log intensity, higher = more binding, comparable within an allelic series)","11.6 upbm affinity estimate (log intensity, higher = more binding, comparable within an allelic series)","13.6 upbm affinity estimate (log intensity, higher = more binding, comparable within an allelic series)","11 upbm affinity estimate (log intensity, higher = more binding, comparable within an allelic series)","12.7 upbm affinity estimate (log intensity, higher = more binding, comparable within an allelic series)","11.6 upbm affinity estimate (log intensity, higher = more binding, comparable within an allelic series)","12.2 upbm affinity estimate (log intensity, higher = more binding, comparable within an allelic series)","11.5 upbm affinity estimate (log intensity, higher = more binding, comparable within an allelic series)","9.43 upbm affinity estimate (log intensity, higher = more binding, comparable within an allelic series)","11.1 upbm affinity estimate (log intensity, higher = more binding, comparable within an allelic series)","11.1 upbm affinity estimate (log intensity, higher = more binding, comparable within an allelic series)","8.94 upbm affinity estimate (log intensity, higher = more binding, comparable within an allelic series)","10.9 upbm affinity estimate (log intensity, higher = more binding, comparable within an allelic series)","10.3 upbm affinity estimate (log intensity, higher = more binding, comparable within an allelic series)","10.4 upbm affinity estimate (log intensity, higher = more binding, comparable within an allelic series)","7.78 upbm affinity estimate (log intensity, higher = more binding, comparable within an allelic series)","7.45 upbm affinity estimate (log intensity, higher = more binding, comparable within an allelic series)","12.2 upbm affinity estimate (log intensity, higher = more binding, comparable within an allelic series)","13.2 upbm affinity estimate (log intensity, higher = more binding, comparable within an allelic series)",–
CCCAGGCG,"6.31 upbm affinity estimate (log intensity, higher = more binding, comparable within an allelic series)","6.92 upbm affinity estimate (log intensity, higher = more binding, comparable within an allelic series)",–,–,–,"6.34 upbm affinity estimate (log intensity, higher = more binding, comparable within an allelic series)",–,–,"7.04 upbm affinity estimate (log intensity, higher = more binding, comparable within an allelic series)",–,–,"6.42 upbm affinity estimate (log intensity, higher = more binding, comparable within an allelic series)",–,–,"6.32 upbm affinity estimate (log intensity, higher = more binding, comparable within an allelic series)",–,"6.49 upbm affinity estimate (log intensity, higher = more binding, comparable within an allelic series)",–,–,–
AATTAAGT,"11.6 upbm affinity estimate (log intensity, higher = more binding, comparable within an allelic series)","11.8 upbm affinity estimate (log intensity, higher = more binding, comparable within an allelic series)","13.9 upbm affinity estimate (log intensity, higher = more binding, comparable within an allelic series)","11.2 upbm affinity estimate (log intensity, higher = more binding, comparable within an allelic series)","13 upbm affinity estimate (log intensity, higher = more binding, comparable within an allelic series)","11.6 upbm affinity estimate (log intensity, higher = more binding, comparable within an allelic series)","12.2 upbm affinity estimate (log intensity, higher = more binding, comparable within an allelic series)","11.7 upbm affinity estimate (log intensity, higher = more binding, comparable within an allelic series)","9.31 upbm affinity estimate (log intensity, higher = more binding, comparable within an allelic series)","11.4 upbm affinity estimate (log intensity, higher = more binding, comparable within an allelic series)","11.3 upbm affinity estimate (log intensity, higher = more binding, comparable within an allelic series)","8.53 upbm affinity estimate (log intensity, higher = more binding, comparable within an allelic series)","11.2 upbm affinity estimate (log intensity, higher = more binding, comparable within an allelic series)","10.5 upbm affinity estimate (log intensity, higher = more binding, comparable within an allelic series)","10.3 upbm affinity estimate (log intensity, higher = more binding, comparable within an allelic series)","7.71 upbm affinity estimate (log intensity, higher = more binding, comparable within an allelic series)","7.65 upbm affinity estimate (log intensity, higher = more binding, comparable within an allelic series)","12.3 upbm affinity estimate (log intensity, higher = more binding, comparable within an allelic series)","13.3 upbm affinity estimate (log intensity, higher = more binding, comparable within an allelic series)","12.9 upbm affinity estimate (log intensity, higher = more binding, comparable within an allelic series)"
